Measured potencies and affinities stand elsewhere. Activity calls are given as the source filed them.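 How the source made its calls: active means signal-lowering compounds whose fitted half-maximal concentration is at or below twice the top tested dose in every run; inconclusive means runs disagree, flat 30 to 70% inhibition, or poor curve fit; inactive means the rest.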
What follows are compounds tested against Protein S100-A4 (Homo sapiens) (UniProt P26447) (assay: S100A4-myosin IIA binding inhibitor potency, dose response, biochemical, fluorescence polarization, cherry-picked hits (AID 687001)). Details: FP, S100A4/TAMRA-myosin IIA peptide binding; series mostly up to 11 µM.
Protein S100-A4 (Homo sapiens), sequence (P26447 whole entry, looked up): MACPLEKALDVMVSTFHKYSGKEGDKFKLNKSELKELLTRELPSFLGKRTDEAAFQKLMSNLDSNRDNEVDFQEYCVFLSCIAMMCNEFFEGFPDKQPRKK

Row | SMILES | outcome
1 | CN1CCCCN2[C@@H](CO)[C@@H](c3ccc(C#CC4(O)CCCC4)cc3)[C@@H]2C1 | inactive
2 | C[C@@H]1CN([C@H](C)CO)C(=O)Cc2cc(NC(=O)Nc3ccc(C(F)(F)F)cc3)ccc2O[C@H]1CN(C)Cc1ccc2c(c1)OCO2 | inactive
3 | C=C1CCN([C@@H](Cc2ccccc2)C(=O)NC2CCN(Cc3ccccc3)CC2)S(=O)(=O)c2ccccc21 | inactive
4 | Cc1ccc(S(=O)(=O)N2CCOCC2)cc1NC(=O)COC(=O)Cc1cccs1 | inactive
5 | CCOc1cc(CNCc2ccccc2)ccc1OCc1ccc(Cl)cc1 | inactive
6 | Oc1cccc(-c2sc3ccccc3c2-c2ccc(OCCN3CCCCC3)cc2)c1 | inactive
7 | O=C1CCCn2cc(nn2)COC[C@@H](Cc2ccccc2)N1 | inactive
8 | COC(=O)Cc1c(C)nc(SCc2ccccc2)[nH]c1=O | inactive
9 | COc1ccc2oc(C)c(C(=O)c3ccc(C)cc3)c2c1 | inactive

From PubChem BioAssay AID687001 (Broad Institute, 2013)
